Screening data from PubChem BioAssay.
CHO-K1 Ca antag = counter-screen for M1 antagonists: effect in parental CHO-K1 cells. actives 0.6% (n = 360,000). ATP-induced calcium, Fluo-8 fluorescence. inhibition, % at 3 µM;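 active = inhibition above a per-plate cutoff, the plate's mean sample inhibition plus 3 SD, cut at about 24% in these data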;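 note: 0% = DMSO plus EC80 ATP and 100% = DMSO alone without ATP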
M1 PAM parental = counter-screen for M1 PAMs: effect in parental CHO-K1 cells; ATP EC20, Fluo-8 calcium fluorescence; 0% at ATP EC20, 100% at ATP max; actives 0.02% (n = 360,000); AID 602247; activation, % at 3 µM;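 active = activation above the run cutoff, the mean activation of all test compounds plus 3 SD, cut at about 40% in these data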;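 note: peak over basal fluorescence ratio in a 140 s read after ATP addition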
M1 antag = antagonists of human M1 muscarinic receptor. inhibition, % at 3 µM. CHO-K1 hM1, Fluo-8 calcium fluorescence, ACh EC80 antagonist. AID 588852. actives 1.3% (n = 360,000);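 active = percent inhibition above its own plate's cutoff, namely the mean of that plate's compound wells plus 3 SD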;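 note: peak over basal fluorescence ratio during 140 s after agonist addition; 0% = ACh EC80 plus DMSO and 100% = DMSO alone without agonist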
Target sequence (P11229 whole entry, looked up): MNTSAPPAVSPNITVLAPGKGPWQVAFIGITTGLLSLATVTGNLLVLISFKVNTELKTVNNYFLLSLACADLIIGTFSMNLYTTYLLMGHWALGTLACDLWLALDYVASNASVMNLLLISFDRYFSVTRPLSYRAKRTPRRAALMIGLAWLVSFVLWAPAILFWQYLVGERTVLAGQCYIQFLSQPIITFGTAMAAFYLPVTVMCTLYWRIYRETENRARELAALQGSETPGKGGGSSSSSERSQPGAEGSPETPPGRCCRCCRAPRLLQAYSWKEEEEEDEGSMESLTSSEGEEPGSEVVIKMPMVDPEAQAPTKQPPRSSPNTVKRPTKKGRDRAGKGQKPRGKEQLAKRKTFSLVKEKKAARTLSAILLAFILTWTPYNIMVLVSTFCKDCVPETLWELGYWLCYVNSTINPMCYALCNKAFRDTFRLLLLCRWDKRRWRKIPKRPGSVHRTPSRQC
M1 ag = human M1 muscarinic receptor agonism | AID 588814 | activation, % at 3 µM | actives 0.33% (n = 360,000) | CHO-K1 hM1, Fluo-8 calcium fluorescence, agonist mode; 0% DMSO, 100% acetylcholine EC100 | P11229;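 active = activation above the run's mean compound activation plus 3 SD, cut at about 16% in these data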;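 note: peak over basal fluorescence ratio within a 140 s kinetic read after compound addition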
M1 PAM = positive allosteric modulators of human M1 muscarinic receptor; P11229; CHO-K1 hM1, Fluo-8 calcium fluorescence, ACh EC20; 0% = ACh EC20, 100% = maximal ACh; activation, % at 3 µM; actives 0.088% (n = 360,000); in the data active = activation above about 19%, passing the limit was not always enough
CHO-K1 Ca ag = counter-screen for M1 agonists: effect in parental CHO-K1 cells | AID 602248 | Fluo-8 calcium fluorescence; scaled to maximal ATP response, vehicle zero | activation, % at 3 µM | actives 0.48% (n = 360,000); in the data active = activation above about 15%;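 note: untransfected CHO-K1 host cells lacking M1 receptor as counterscreen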
An asterisk follows results filed as active. An excerpt weighted towards active compounds, which were near 2.3% of everything screened.

What do the screens show for `CN(C)c1cccc(C(=O)OCC(=O)Nc2ccccc2Sc2ccccc2)c1`?
CHO-K1 Ca antag: 31.1*; M1 PAM parental: -13.9; M1 antag: 18.2; M1 ag: -5.6; M1 PAM: -11.3; CHO-K1 Ca ag: -0.7

Results for CN1CCN(C(=O)c2ccccc2N(Cc2ccccc2)S(=O)(=O)c2ccccc2)CC1 ?
CHO-K1 Ca antag: -7.5; M1 PAM parental: -7.1; M1 antag: 2.9; M1 ag: 28.4*; M1 PAM: -6.8; CHO-K1 Ca ag: 0.7

Results for CCc1nnc(NS(=O)(=O)c2ccc(Nc3ccc4nonc4c3[N+](=O)[O-])cc2)s1 ?
CHO-K1 Ca antag: 29.4*; M1 PAM parental: -16.9; M1 antag: 5.9; M1 ag: -5.0; M1 PAM: -8.7; CHO-K1 Ca ag: -0.8

What do the screens show for `COc1cccc(OC)c1OCCCN1CCC(Cc2ccccc2)CC1`?
CHO-K1 Ca antag: 13.0; M1 PAM parental: -16.5; M1 antag: 45.3*; M1 ag: -5.3; M1 PAM: -24.1; CHO-K1 Ca ag: 5.5

How did COc1cc(C2NC(=S)NC(c3ccccc3)=C2C(C)=O)cc(Cl)c1OCC(=O)O (stereo unspecified) do in these assays?
CHO-K1 Ca antag: -10.0; M1 PAM parental: 29.2; M1 antag: -3.0; M1 ag: -3.9; M1 PAM: 5.1; CHO-K1 Ca ag: 2.5

What do the screens show for `CCCCN1C(=O)Cc2c1nc(N)c1c(N)nc(N(CCC)CCC)c(C#N)c21`?
CHO-K1 Ca antag: 24.6*; M1 PAM parental: -8.7; M1 antag: 12.8; M1 ag: -1.8; M1 PAM: 0.3; CHO-K1 Ca ag: 0.4

Results for NCCC(=O)N1c2ccccc2Sc2ccccc21 ?
CHO-K1 Ca antag: -7.6; M1 PAM parental: 6.7; M1 antag: 41.3*; M1 ag: -8.3; M1 PAM: -26.0; CHO-K1 Ca ag: 0.9

What do the screens show for `COc1cc(/C=C2/SC(=S)N(Cc3ccccc3)C2=O)ccc1OCC(=O)O`?
CHO-K1 Ca antag: -0.1; M1 PAM parental: 18.4; M1 antag: -10.3; M1 ag: 1.0; M1 PAM: 15.1; CHO-K1 Ca ag: 1.3

What do the screens show for `COc1ccccc1-n1c(CNC(=O)c2ccc(S(=O)(=O)N3CCCCC3)cc2)n[nH]c1=S`?
CHO-K1 Ca antag: -1.0; M1 PAM parental: 0.7; M1 antag: -2.0; M1 ag: -3.0; M1 PAM: 1.5; CHO-K1 Ca ag: 0.7

What do the screens show for `Cc1cc(=O)oc2cc(OCC(=O)N3CCC(O)CC3)c(Cl)cc12`?
CHO-K1 Ca antag: -0.3; M1 PAM parental: -6.4; M1 antag: 19.4; M1 ag: -1.9; M1 PAM: -8.1; CHO-K1 Ca ag: 0.1

What do the screens show for `O=C(c1ccccc1Cl)N1CCNCC1`?
CHO-K1 Ca antag: 18.3; M1 PAM parental: -8.4; M1 antag: 20.4; M1 ag: -4.2; M1 PAM: -8.0; CHO-K1 Ca ag: 1.1

How did O=[N+]([O-])c1cccc(COc2ccc(CN3CCCC3)cc2)c1 do in these assays?
CHO-K1 Ca antag: -12.3; M1 PAM parental: 12.8; M1 antag: 58.7*; M1 ag: -8.1; M1 PAM: -30.5; CHO-K1 Ca ag: 2.5

Results for CC1=C(C(N)=O)S(=O)(=O)c2ccccc21 ?
CHO-K1 Ca antag: 3.9; M1 PAM parental: 8.3; M1 antag: -9.3; M1 ag: -5.3; M1 PAM: 6.5; CHO-K1 Ca ag: 0.1

How did CCOc1ccc(-c2c(C(=O)N/N=C(\C)c3cccs3)nnn2-c2nonc2N)cc1 do in these assays?
CHO-K1 Ca antag: -19.3; M1 PAM parental: 13.2; M1 antag: -5.9; M1 ag: 6.7; M1 PAM: 7.3; CHO-K1 Ca ag: 1.9

What do the screens show for `O=C1NC2(CCCCO2)CO1` (stereo unspecified)?
CHO-K1 Ca antag: -8.2; M1 PAM parental: -2.1; M1 antag: -0.3; M1 ag: -2.5; M1 PAM: -0.4; CHO-K1 Ca ag: 0.0

Results for OC[C@@H]1CN(Cc2ccc(-c3ccccc3)cc2)C[C@H](n2cnc3c(NCc4ccncc4)ncnc32)O1 ?
CHO-K1 Ca antag: 7.8; M1 PAM parental: -3.6; M1 antag: 25.1; M1 ag: 6.4; M1 PAM: -9.3; CHO-K1 Ca ag: 16.7*
